{"source": "the supplement of paper PMC12494721", "note": "Counter-ions that a name gives are not always drawn. A number with no mark means an inactive call.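 The calls were made as follows: for the amine columns active = adjusted P below 0.05 in both replicates with a change the same way and a mean fold change under 0.8 or over 1.25; inactive = the rest.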", "data": [{"test_system": "Klebsiella aerogenes DSM 30053", "test": "fold change of Cadaverine concentration vs plate DMSO controls (fold change (ratio)); higher = more amine produced, active = hit call of the paper (significant change in both replicates, either direction)", "conditions": "incubation time: 27 h, anaerobic, 37 °C", "procedure,_shortened": "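Each value is the fold change relative to DMSO-only wells on the same plate. Four gut bacterial strains were grown anaerobically in mGAM at 37 °C for 27 h in 80 µL wells, starting at OD 0.1 before a 1:1 dilution, with compounds at 20 µM final (sweeteners 50 µM). Whole cultures were extracted with cold acetonitrile/methanol containing 0.1% formic acid, centrifuged, and amines were quantified by LC–triple-quadrupole MS (dynamic MRM) against external calibration curves with within-batch drift correction. Values are means of 2 biological replicates.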", "values": [{"smiles": "CC1CC(OC(=O)C(O)c2ccccc2)CC(C)(C)C1", "note": "(centres undefined) [Cyclandelate] (20 µM)", "fold change of Cadaverine concentration": 1.01}, {"smiles": "COc1ccc(C(=O)CC(=O)c2ccc(C(C)(C)C)cc2)cc1", "note": "[Avobenzone] (20 µM)", "fold change of Cadaverine concentration": 0.988}, {"smiles": "Cc1nc2ccccc2n1Cc1ccc(Cl)cc1", "note": "[Chlormidazole] (20 µM)", "fold change of Cadaverine concentration": 0.989}, {"smiles": "Cn1nnnc1SCC1=C(C(=O)O)N2C(=O)[C@@H](NC(=O)[C@H](O)c3ccccc3)[C@H]2SC1", "note": "[Cefamandole sodium salt] (20 µM)", "fold change of Cadaverine concentration": 1.06}, {"smiles": "CCN1CCC[C@H]1CNC(=O)c1c(O)c(Cl)cc(Cl)c1OC", "note": "[Raclopride] (20 µM)", "fold change of Cadaverine concentration": 0.983}, {"smiles": "O=c1oc2ccccc2c(O)c1Cc1c(O)c2ccccc2oc1=O", "note": "[Dicumarol] (20 µM)", "fold change of Cadaverine concentration": 1.01}, {"smiles": "S=C([S-])NCCNC(=S)[S-].S=C([S-])NCCNC(=S)[S-].[Mn+2].[Zn+2]", "note": "(20 µM)", "fold change of Cadaverine concentration": 1.07}, {"smiles": "CC(NCCC(c1ccccc1)c1ccccc1)c1ccccc1", "note": "(centres undefined) [Fendiline hydrochloride] (20 µM)", "fold change of Cadaverine concentration": 0.998}, {"smiles": "Nc1ccc(S(=O)(=O)Nc2nccs2)cc1", "note": "[Sulfathiazole] (20 µM)", "fold change of Cadaverine concentration": 1.01}, {"smiles": "CC(=O)/N=c1/sc(S(N)(=O)=O)nn1C", "note": "[Methazolamide] (20 µM)", "fold change of Cadaverine concentration": 0.996}, {"smiles": "Oc1ccccc1O", "note": "[Catechol] (20 µM)", "fold change of Cadaverine concentration": 0.978}, {"smiles": "COc1cc(C(=O)NS(=O)(=O)c2ccccc2C)ccc1Cc1cn(C)c2ccc(NC(=O)OC3CCCC3)cc12", "note": "[Zafirlukast] (20 µM)", "fold change of Cadaverine concentration": 1.01}, {"smiles": "COc1nc(N)nc2c1ncn2[C@@H]1O[C@H](CO)[C@@H](O)[C@@H]1O", "note": "[Nelarabine] (20 µM)", "fold change of Cadaverine concentration": 0.978}, {"smiles": "O=C(NCc1ncc(C(F)(F)F)cc1Cl)c1c(Cl)cccc1Cl", "note": "(20 µM)", "fold change of Cadaverine concentration": 1.01}, {"smiles": "CCc1oc2ccccc2c1C(=O)c1cc(Br)c(O)c(Br)c1", "note": "[Benzbromarone] (20 µM)", "fold change of Cadaverine concentration": 0.998}, {"smiles": "Nc1nc(=O)[nH]cc1F", "note": "[Flucytosine] (20 µM)", "fold change of Cadaverine concentration": 0.979}, {"smiles": "CC[N+](CC)(CC)CCOc1cccc(OCC[N+](CC)(CC)CC)c1OCC[N+](CC)(CC)CC", "note": "[Gallamine triethiodide] (20 µM)", "fold change of Cadaverine concentration": 1.04}, {"smiles": "COc1cc(C)nc(-n2nc(C)cc2OC)n1", "note": "[Epirizole] (20 µM)", "fold change of Cadaverine concentration": 1.02}, {"smiles": "COc1ccccc1O", "note": "[Guaiacol] (20 µM)", "fold change of Cadaverine concentration": 0.988}, {"smiles": "COc1cccc2c1C(=O)c1c(O)c3c(c(O)c1C2=O)C[C@@](O)(C(=O)CO)C[C@@H]3O[C@H]1C[C@H](N)[C@@H](O)[C@H](C)O1", "note": "[Epirubicin hydrochloride] (20 µM)", "fold change of Cadaverine concentration": 1.02}, {"smiles": "Cc1onc(-c2ccccc2)c1C(=O)N[C@@H]1C(=O)N2[C@@H]1SC(C)(C)[C@@H]2C(=O)O", "note": "[Oxacillin sodium] (20 µM)", "fold change of Cadaverine concentration": 0.984}, {"smiles": "CCCOc1cc(N)ccc1C(=O)OCCN(CC)CC", "note": "[Propoxycaine hydrochloride] (20 µM)", "fold change of Cadaverine concentration": 1.01}, {"smiles": "OC[C@H]1O[C@H](O[C@H]2O[C@H](CO)[C@@H](O)[C@H](O)[C@H]2O)[C@H](O)[C@@H](O)[C@@H]1O", "note": "[Trehalose] (50 µM)", "fold change of Cadaverine concentration": 1.06}, {"smiles": "CN1[C@@H]2CC[C@H]1C[C@@H](OC(c1ccccc1)c1ccccc1)C2", "note": "[Benztropine mesylate] (20 µM)", "fold change of Cadaverine concentration": 0.995}, {"smiles": "C[C@H](CCC(=O)O)[C@H]1CC[C@H]2[C@@H]3CC[C@@H]4C[C@H](O)CC[C@]4(C)[C@H]3CC[C@]12C", "note": "[Lithocholic acid] (20 µM)", "fold change of Cadaverine concentration": 1.03}, {"smiles": "CN(C)CCC=C1c2ccccc2COc2ccccc21", "note": "[Doxepin hydrochloride] (20 µM)", "fold change of Cadaverine concentration": 1}, {"smiles": "NC[C@H]1O[C@H](O[C@H]2[C@H](O)[C@@H](O[C@H]3O[C@H](CO)[C@@H](O)[C@H](N)[C@H]3O)[C@H](N)C[C@@H]2N)[C@H](N)C[C@@H]1O", "note": "[Tobramycin] (20 µM)", "fold change of Cadaverine concentration": 0.978}, {"smiles": "CC(=O)Oc1cccc2c1C(=O)c1c(OC(C)=O)cc(C(=O)O)cc1C2=O", "note": "[Diacerein] (20 µM)", "fold change of Cadaverine concentration": 1}, {"smiles": "CCCCc1ncc(/C=C(\\Cc2cccs2)C(=O)O)n1Cc1ccc(C(=O)O)cc1", "note": "[Eprosartan mesylate] (20 µM)", "fold change of Cadaverine concentration": 1.03}]}]}
